The values that follow come from PubChem BioAssay.

“And” between values parts separate entries of the source, which are not always exact repeats. Equal values may be shown once. The source made the active and inactive calls.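 Rule for the calls, unless noted: active = compounds whose cell count with miR-34 switched on is under 0.7 times the count with it off; inactive = the rest.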

A short description of assay [1]: viability loss with induced miR-34 in A549 – imaging, A549 dox-inducible miR-34, nuclei and caspase counts, primary screen (AID 1347080). Conditions: A549 miR-34 inducible, Hoechst nuclei count, 48 h.
A short description of assay [2]: MELAS cybrid and Rieske KO viability enhancers – cell-based, MELAS cybrids, Rieske KO mouse fibroblasts, CellTiter-Glo, primary screen (AID 1508586;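 active = mean z-score across replicates of 1.96 or higher in either the MELAS or the Rieske mutant cell line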;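 note: z relative to plate mean and SD of compound and empty wells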). Conditions: low glucose. On the technique in general: Cellular ATP, detected with luciferase, serves as a proxy for viable cell number.
The nature of assay [3]: blockers of cellular phospholipid synthesis – cell-based, LOPAC library, screen 4, primary screen (AID 1347384; call rule not given here). Conditions: animal cells, phospholipid biosynthesis inhibition screen; at 10 µM.
[4] abbreviates: stronger effect = lower value, cell number ratio, induced over uninduced.
Where [5] appears, read: measured here: relative caspase fold change +Dox/-Dox.
Where [6] appears, read: measured here: total cells with miR-34 induction, stronger effect = lower value.
[7] abbreviates: measured here: total cells without miR-34 induction.
Setting [8] is: MELAS cybrid survival, CellTiter-Glo 48 h, stronger effect = higher value.
Where [9] appears, read: Rieske KO mouse fibroblast survival, CellTiter-Glo 72 h.

With `CCC(=O)c1c(O)cc(O)cc1O`, the fold change in assay [1] (setting [4]) is 0.895 (inactive); in assay [1] (setting [5]), 0.888. The cell count in assay [1] (setting [6]) came out at 7860; in assay [1] (setting [7]) it was 8770. Moreover, the z-score in assay [2] (setting [8]) was -0.229 (inactive); in assay [2] (setting [9]) it was -0.146.
Consider `COc1ccc(C(=O)c2ccccc2)c(O)c1`, for which the fold change in assay [1] (setting [4]) was 0.864 (inactive) and 0.859 (inactive); in assay [1] (setting [5]), 1.19 and 0.952. Further, the cell count in assay [1] (setting [6]) was 7820 and 11100; in assay [1] (setting [7]), 9050 and 12900. For the same molecule, the z-score was -0.0705 (inactive) in assay [2] (setting [8]) and -1.09 in assay [2] (setting [9]).
On to `C=CCc1ccccc1OCC(O)CNC(C)C` (stereo not given), for which the fold change is 0.963 (inactive) and 0.998 (inactive) and 0.909 (inactive) in assay [1] (setting [4]); 1.1 and 1.18 and 0.556 in assay [1] (setting [5]). In addition, the cell count in assay [1] (setting [6]) was 10100 and 7510 and 7890; in assay [1] (setting [7]), 10500 and 7520 and 8680. In addition, in assay [3], the molecule was classed as inactive. Further, the z-score in assay [2] (setting [8]) is -0.407 (inactive) and -0.689 (inactive); in assay [2] (setting [9]), -0.409 and 0.651.
Take `Cc1ccccc1OCC(O)CO` (stereo not given): the fold change is 0.91 (inactive) and 0.921 (inactive) in assay [1] (setting [4]); 0.936 and 3.64 in assay [1] (setting [5]). The cell count in assay [1] (setting [6]) was 8610 and 11300; in assay [1] (setting [7]), 9470 and 12300. For the same molecule, the results for the z-score in assay [2] (setting [8]) and in assay [2] (setting [9]) were -0.331 (inactive) and -0.218, respectively.
Take `CN(C)CCCN1c2ccccc2Sc2ccc(C(F)(F)F)cc21`: the fold change in assay [1] (setting [4]) was 1.11 (inactive) and 0.899 (inactive) and 0.891 (inactive); in assay [1] (setting [5]) it was 0.594 and 1.31 and 3.14. In addition, the cell count in assay [1] (setting [6]) was 1420 and 7820 and 9630; in assay [1] (setting [7]) it was 1280 and 8700 and 10800. In addition, the molecule was called inactive in assay [3]. Besides, the z-score is -0.173 (inactive) in assay [2] (setting [8]) and 0.266 in assay [2] (setting [9]).
On to `CCOC(=O)c1ccc(N)cc1`, for which the fold change in assay [1] (setting [4]) is 0.793 (inactive) and 0.945 (inactive) and 0.848 (inactive); in assay [1] (setting [5]), 1.13 and 0.443 and 0.967. Besides, the cell count in assay [1] (setting [6]) is 7670 and 8350 and 9530; in assay [1] (setting [7]) it was 9660 and 8840 and 11200. Further, the z-score in assay [2] (setting [8]) was -0.198 (inactive) and -0.244 (inactive); in assay [2] (setting [9]), -0.136 and -0.658.
`Cc1[nH]c(C)c(Cl)c(=O)c1Cl`: the fold change is 0.869 (inactive) and 0.865 (inactive) in assay [1] (setting [4]); 4.77 and 1.49 in assay [1] (setting [5]). In addition, the cell count is 11500 and 9370 in assay [1] (setting [6]); 13300 and 10800 in assay [1] (setting [7]). For the same molecule, the values for the z-score in assay [2] (setting [8]) and in assay [2] (setting [9]) were -1.24 (inactive) and -1.35, respectively.
Consider `CC(N)CCCC(C)(C)O` (stereo not given), for which the fold change in assay [1] (setting [4]) was 0.926 (inactive); in assay [1] (setting [5]), 1.29. In addition, the cell count in assay [1] (setting [6]) was determined as 8630; in assay [1] (setting [7]), 9320. Further, the values for the z-score in assay [2] (setting [8]) and in assay [2] (setting [9]) were 0.045 (inactive) and 0.396, respectively.
Consider `Cc1ccsc1/C=C/C1=NCCCN1C`, for which the fold change in assay [1] (setting [4]) was 0.892 (inactive) and 0.795 (inactive); in assay [1] (setting [5]) it was 1.23 and 5.32. Besides, the cell count is 8120 and 10200 in assay [1] (setting [6]); 9110 and 12800 in assay [1] (setting [7]). Further, the z-score in assay [2] (setting [8]) is -0.598 (inactive); in assay [2] (setting [9]), 0.242.
Regarding `Cc1ccc(C(=O)C(C)CN2CCCCC2)cc1` (stereo not given), the fold change in assay [1] (setting [4]) was 0.986 (inactive); in assay [1] (setting [5]), 0.455. The cell count in assay [1] (setting [6]) was found to be 8610; in assay [1] (setting [7]) it was 8730. Moreover, the z-score was -0.166 (inactive) in assay [2] (setting [8]) and -0.145 in assay [2] (setting [9]).
On to `Cc1c(Nc2ncccc2C(=O)O)cccc1C(F)(F)F`, for which the fold change in assay [1] (setting [4]) is 0.839 (inactive) and 0.931 (inactive) and 0.832 (inactive); in assay [1] (setting [5]), 1.09 and 0.676 and 4.07. Also, the cell count is 7890 and 7810 and 10300 in assay [1] (setting [6]); 9410 and 8390 and 12400 in assay [1] (setting [7]). In addition, the z-score in assay [2] (setting [8]) was -0.0893 (inactive) and -0.97 (inactive); in assay [2] (setting [9]), 0.0703 and 0.938.
In the case of `CC[C@]12CCCN3CCc4c(n(c5ccccc45)C(=O)C1)[C@@H]32`, the results for the fold change in assay [1] (setting [4]) and in assay [1] (setting [5]) were 0.89 (inactive) and 1.52, respectively. In addition, the cell count amounted to 3350 in assay [1] (setting [6]) and 3760 in assay [1] (setting [7]). The z-score in assay [2] (setting [8]) is 1.02 (inactive); in assay [2] (setting [9]) it was 0.169.
As for `CC1(C)S[C@@H]2[C@H](NC(=O)[C@H](N)c3ccccc3)C(=O)N2[C@H]1C(=O)O`, the fold change in assay [1] (setting [4]) was 0.937 (inactive) and 0.929 (inactive) and 0.871 (inactive); in assay [1] (setting [5]) it was 0.845 and 0.857 and 1.14. For the same molecule, the cell count is 8790 and 10800 and 9210 in assay [1] (setting [6]); 9380 and 11700 and 10600 in assay [1] (setting [7]). In addition, the z-score was 0.56 (inactive) and 0.538 (inactive) in assay [2] (setting [8]); -0.285 and -0.0992 in assay [2] (setting [9]).
